# In PubChem BioAssay AID602391 (National Center for Advancing Translational Sciences (NCATS), 2012):
# This is one part of the list. Records with an inconclusive call do not appear. The source made the active and inactive calls. Calls follow the shape of the dose curve; as a rule, active = well fitted inhibition curve with a large enough effect; inconclusive = small, poorly fitted or top-dose-only effect; inactive = flat fitted curve, though single readings scatter.
# Experiment: qHTS Assay for Inhibitors of Bacillus subtilis Sfp phosphopantetheinyl transferase (PPTase): SAR in hGST A1-1
# Conditions: hGST A1-1 enzyme activity counter-screen; series mostly up to 114 µM
# Excerpt: The covalent attachment of a phosphopantetheinyl (4'-PP) arm to a variety of synthases and other proteins is a key posttranslational protein modification. The 4'-PP is installed on the proteins post-translationally from coenzyme A (CoA) on a conserved serine residue by action of phosphopantetheinyl transferase (PPTase) enzymes. Phosphopantetheinylation is essential for synthase activity, and removal of the PPTase gene precludes natural product synthesis in microorganisms, or in the case of fatty acid biosynthesis, renders the organism unviable. PPTase enzymes belong to a distinct structural superfamily. Within bacteria, these enzymes are grouped into two classes based upon primary structure, the AcpS-Type and Sfp-Type PPTases. […]
# In search of small molecule Sfp-PPTase inhibitors, a fluorescence quenching assay was developed for detection of Bacillus subtilis Sfp-PPTase enzymatic activity in a miniaturized high-throughput format. […]
# This assay sought to assess the promiscuity of test articles with an unrelated target enzyme. The appropriate target for this work was determined to be human glutathione-S-transferase, an enzyme responsible for detoxifying modifying electrophilic xenobiotics to enhance their excretion. […]
row,Structure (SMILES),outcome
1,Cc1cc(C)nc(NC(=S)N2CCN(c3ccc(Cl)cc3C(F)(F)F)CC2)c1,inactive
2,COc1ccnc(NC(=S)N2CCN(c3ncc(C(F)(F)F)cc3Cl)CC2)c1,inactive
